# Rows were chosen to be rich in hits. Some 27% of all compounds tested hit in one or more screens of this group.
# CYP2C19 act: cytochrome P450 2C19 (human) activation; P33261; recombinant CYP2C19, luciferin-H EGE luminescence; stronger effect = higher value; 0 = fully inhibited enzyme, 1 = untreated enzyme; activation factor at 5 µM; 96,000 tested, under 10 active; AID 1025;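 active = activation factor of at least 2 at 5 µM in the primary screen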;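 also: 0 = wells with 2.5 mM tranylcypromine and 1 = vehicle-only wells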
# Target sequence (P33261 whole entry, looked up): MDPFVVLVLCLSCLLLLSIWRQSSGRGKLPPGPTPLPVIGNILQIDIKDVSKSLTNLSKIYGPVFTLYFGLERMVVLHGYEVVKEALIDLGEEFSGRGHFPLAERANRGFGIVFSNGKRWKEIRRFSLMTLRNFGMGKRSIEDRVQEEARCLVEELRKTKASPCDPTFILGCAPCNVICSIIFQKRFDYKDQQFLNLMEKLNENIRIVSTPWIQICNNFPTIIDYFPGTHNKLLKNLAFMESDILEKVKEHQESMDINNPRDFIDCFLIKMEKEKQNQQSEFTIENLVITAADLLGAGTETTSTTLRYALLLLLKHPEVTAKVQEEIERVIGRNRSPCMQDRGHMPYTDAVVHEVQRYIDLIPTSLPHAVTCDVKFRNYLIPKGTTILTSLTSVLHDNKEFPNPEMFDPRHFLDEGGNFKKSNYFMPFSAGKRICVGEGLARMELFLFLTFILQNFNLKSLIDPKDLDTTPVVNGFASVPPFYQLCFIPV
# PTK2B oligo ant: Pyk2 (human) oligomerization antagonism | Q14289 | Q293 cells, Pyk2 FERM NanoBiT luminescence; stronger effect = lower value | z-score (the deposit names both 25 µM and 10 µM) | 0.83% of 99,000 active;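 active = Z-score of -3 or lower, scaled per plate to the spread of control and sample wells; inactive = z-score above -3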;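 also: negative z-score means lost luminescence so less FERM oligomerization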
# CYP2C19 inhib: inhibitors of human CYP2C19; CYP2C19 Supersomes, luciferin-H EGE luminescence, 30 min; inhibition, % at 5 µM; 21% of 96,000 active;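 active = CYP2C19 inhibition above a set limit at 5 µM in the primary screen, cut at about 50% in these data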;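 also: plate controls were negative control wells for no effect and 2.5 mM tranylcypromine positive control for full effect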
# CYP2C9 act: activators of human CYP2C9 | recombinant CYP2C9, luciferin-H conversion, luminescence; stronger effect = higher value; factor 1 = untreated enzyme, 0 = blocked | P11712 | AID 1024 | activation factor at 5 µM | 1.4% of 96,000 active;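 active = activation factor of 2 or more for CYP2C9 at a 5 µM dose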;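 also: 0 = sulfaphenazole-blocked wells and 1 = vehicle-only wells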
# CYP2C9 inh: human CYP2C9 inhibition | 20% of 96,000 active | AID 777 | CYP2C9 Supersomes, luciferin-H conversion, luminescence | inhibition, % at 5 µM | P11712;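 active = blocking of liver enzyme CYP2C9 beyond about 50% at 5 µM, limit read from the data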
# Cav3 T inh: human Cav3.2 channel inhibition, primary screen. O95180. Cav3.2-expressing cells, Fluo-4 calcium fluorescence FDSS; stronger effect = lower value. B-score at 10 µM. 4% of 100,000 active. AID 449739;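 active = single-dose well whose peak fluorescence ratio is a statistical outlier from its plate by either plate-standardised score or position-corrected B-score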
# * hit, by the source's call; x = no result shown.
SMILES,CYP2C19 act,PTK2B oligo ant,CYP2C19 inhib,CYP2C9 act,CYP2C9 inh,Cav3 T inh
CCCCn1c(CN2CCN(c3cccc(Cl)c3)CC2)nc2c1c(=O)n(C)c(=O)n2C,0.4,0.46,56*,0.1,85*,-6.9*
COc1ccc(Cl)cc1C(=O)n1nc(C)cc1C,0.7,-2.5,27,1.1,-13,0.46
CCOc1ccc(CCNC(=O)C2CCN(c3nn4c(=O)cc(C)nc4s3)CC2)cc1,0.8,0.09,23,0.4,65*,0.75
O=C(Nc1cccnc1)Nc1ccc(F)c(Cl)c1,0.2,-0.36,85*,0.2,76*,-0.88
COc1cc(NC(=O)c2cc(-c3cccc(O)c3)on2)cc(OC)c1OC,0.9,x,12,1.4,-45,-0.68
O=C(CSCc1c(Cl)cccc1Cl)NCc1cccnc1,0.5,0.14,54*,0.8,16,-1.1
O=C1CSC(=Nc2ccccc2)N1,1,0.35,1,1,2,0.091
O=C(Cc1csc(Nc2nc(=S)[nH]c3ccccc23)n1)NCc1ccccc1Cl,0.7,1.3,35,0.2,83*,-0.23
O=c1[nH]c(CN2CCC(c3nc4ccccc4s3)CC2)nc2sc3c(c12)CCC3,1,x,0,1,4,x
Nc1ccccc1C(=O)Nc1cccc(C(=O)O)c1,0.4,-0.42,59*,0.9,14,x
O=S(=O)(c1cccc(-c2nnc(-c3cccnc3)o2)c1)N1CCCCC1,x,0.31,x,x,x,1.6
Cc1nn2c(=O)cc(COC(=O)c3ccc(S(=O)(=O)N4CCCCC4)cc3)nc2s1,0.9,0.08,9,0.6,38,x
CS(=O)CSc1nc2c(cc1C#N)CCCC2 (stereo not drawn),0.9,0.34,12,0.9,5,-0.31
CCOC(=O)CC(/C(C)=N\O)c1ccccc1 (stereo not drawn),0.5,0.42,51*,1,-4,0.41
COC(=O)c1sc(S(=O)(=O)N2CCCCC2)c(C(=O)OC)c1C,0.4,-1.2,62*,0.6,39,-1.2
CN1CCN(c2ccc(S(=O)(=O)N3CCCCC3)cn2)CC1,1.1,-3.9*,-7,1.1,-11,0.62
CCn1c(-c2cc(Cl)ccc2OC)n[nH]c1=S,0.7,0.56,28,1,4,1.1
CC(O)c1cc2c(cc1NC(=O)c1cnn3c1NC(c1ccco1)CC3C(F)(F)F)OCO2 (stereo not drawn),1,0.83,3,0.9,14,x
c1ccc(C(Cc2nc(-c3cccnc3)no2)c2ccccc2)cc1,0,-1.8,97*,0.5,53*,-1.1
COC(=O)c1c(C(=O)OC)n(CCCN)c2ccc(C)cc12,0.7,0.32,25,0.9,6,0.84
CCOc1ccc(NC(=O)c2cc3c(=O)n(C)c4ccccc4c3n2C)cc1,0.7,x,32,0.2,84*,0.4
O=C(c1ccco1)N1CCCC(c2nc(-c3ccc(S(=O)(=O)NCc4ccccc4)cc3)no2)C1 (stereo not drawn),x,-1.9,x,x,x,x
COc1ccccc1N1CCN(S(=O)(=O)c2c(C)ccc3nsnc23)CC1,0.3,-2.2,73*,0.7,34,-2.4
COc1cc2c(cc1OC)CN(S(C)(=O)=O)CC2,0.9,x,9,0.9,8,0.42
CCOC(=O)c1c(C)c(C(=O)N(C)C2CCCCC2)c(C)n1C,0.5,0.91,54*,0.5,48,x
CC(C)OC(=O)C1C(=O)CC(C)(O)C(C(=O)OC(C)C)C1c1ccc(F)cc1 (stereo not drawn),0.2,0.09,77*,0.7,26,-0.79
NC(=O)CSc1nc2ccccc2n1Cc1ccccc1F,0.4,0.06,57*,1,-1,-1.8
O=C(NC(C(=O)c1ccccc1)N1CCCCC1)c1ccccc1 (stereo not drawn),0.2,0.89,77*,0,99*,-1.5
Cc1ccccc1NC(=O)C1CCN(c2cc(-c3ccccc3)nc3ncnn23)CC1,x,-2.6,x,x,x,2.7
CC1CCN(S(=O)(=O)c2cccc(C(=O)NCc3cccs3)c2)CC1,0.9,1.4,15,0.7,28,-7.3*

# Screening results from PubChem BioAssay.
